# Data as given in PubChem BioAssay AID651871 (Sanford-Burnham Center for Chemical Genomics, 2012).
# Values joined by “and” are separate entries in the source; they are usually repeats but may differ in a detail not shown here. Identical values can stand only once.
# Tested on: HL-1
# Assay: protection of cardiomyocytes from stress damage, SAR follow-up, cell-based, panel, H9c2 and HL-1, ATP luminescence, set 2 (AID 651871);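 note: cells exposed to stressor for 2 h before ATP readout; reference of the scale not given here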
# Conditions: H9c2/HL-1 cardiomyocytes, 2-deoxyglucose stress, with 2-deoxyglucose, run 13, at 19.8 µM (top of the series)
smiles,measurement,value
COc1ccc2c(c1OC)C(=O)N1c3ccccc3C(=O)N(Cc3cccc(Cl)c3Cl)C21 (stereo unspecified),activity (protection/inhibition),84.6% and 38.5%
